{
  "source": "PubChem BioAssay (NCATS)",
  "note": "Results filed as inconclusive are left out. Active and inactive are the calls of the source. Calls follow the shape of the dose curve; as a rule, active = well fitted cell-killing curve with a large enough effect; inconclusive = small, poorly fitted or top-dose-only effect; inactive = flat fitted curve, though single readings scatter. Potency is read from the fitted curve at half-maximal effect.",
  "data": [
    {"test": "Cell Viability - LYMP1-002 - Assay at 40 hr (AID 994); also: nearly all actives have a fitted effect of over 60% in size;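 as to viability change, negative = cytotoxic: 0% = DMSO only and full inhibition = 92 µM tetraoctylammonium bromide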", "conditions": "LYMP1-002 lymphoblastoid cell viability; series mostly up to 92.2 µM; viability change, negative = cytotoxic: at the top concentration", "from_the_text": "NIH Chemical Genomics Center [NCGC]\nNIH Molecular Libraries Screening Centers Network [MLSCN]\nNational Institutes of Environmental Health Sciences [NIEHS]\nNational Toxicology Program [NTP]\nWe have developed a 1536-well cell-based assay for quantitative high throughput screening (qHTS) against a number of cell lines to determine in vitro cytotoxicity of small molecules. This particular assay uses a human lymphoblastoid cell line (LYMP1-002) purchased from Coriell Institute for Medical Research.\nNCGC Assay Protocol Summary:\nThe CellTiter-Glo luminescent cell viability assay (Promega) is a homogeneous method to measure the number of viable cells in culture. The end point readout of this assay is based on quantitation of intracellular ATP, an indicator of metabolic activity, using the luciferase reaction. Luciferase catalyzes the oxidation of beetle Luciferin to oxyluciferin and light in the presence of ATP. The luminescent signal is proportional to amount of ATP present.\nUsing the CellTiter-Glo luminescent cell viability assay, the amount of cellular ATP was measured in the lymphoblastoid cell line with complete culture medium following compound treatment for 40 hours. The assay was performed in opaque white Kalypsys 1536-well plates. In the screen, tetraoctylammonium bromide was used as positive control. Library compounds were measured for their ability to cause acute toxicity in the cell line, as reflected by a decrease in intracellular ATP levels, in a concentration-dependent manner. […] AC50 values were determined from concentration-response data modeled with the standard Hill equation.\nqHTS protocol for CellTiter Glo lymphoblastoid cellular assay\n[Step] [Parameter] [Value] [Description]\n1. Reagent; 5 uL; 2500 lymphoblastoid cells/well\n2. Time; 5 hr; 37 C incubation\n4. Controls; 23 nL; Tetraoctylammonium bromide 6.4pM to 92 uM\n5. Time; 40 hr; 37 C incubation\n6. Reagent; 5 uL; CellTiter Glo reagent\n7. Time; 30 min; Room Temperature\n8. Detection; Luminescence; Viewlux plate reader\nKeywords: cell viability, cytotoxicity, lymphoblastoid cell line, luminescence, NTPHTS, NTPHTS_NCGC, NIEHS, DSSTox, MLSMR, MLSCN, NIH Roadmap, qHTS, NCGC", "values": [
      {"molecule": "CCCCCCCCO", "viability change, negative = cytotoxic": "-5.68% (inactive)"},
      {"molecule": "COc1ccc2nc(N)sc2c1", "viability change, negative = cytotoxic": "-11.7% (inactive)"},
      {"molecule": "Cc1ccccc1C", "Potency": "inactive"},
      {"molecule": "CCCCOCCO", "Potency": "inactive"},
      {"molecule": "CN(C)CCCCCCN(C)C", "viability change, negative = cytotoxic": "-3.57% (inactive)"},
      {"molecule": "CCC(O)OC(O)CC", "note": "(stereo not given)", "Potency": "inactive"},
      {"molecule": "O=C(O)c1ccccc1", "viability change, negative = cytotoxic": "-4.44% (inactive)"},
      {"molecule": "OCCNCCO", "viability change, negative = cytotoxic": "-5.58% (inactive)"},
      {"molecule": "CCCN(CCC)C(=O)SCC", "viability change, negative = cytotoxic": "-0.308% (inactive)"},
      {"molecule": "C1OCOCO1", "viability change, negative = cytotoxic": "1.76% (inactive)"},
      {"molecule": "CCCCCCCCCCCC(=O)O", "Potency": "inactive"},
      {"molecule": "ClCCCl", "viability change, negative = cytotoxic": "-6.96% (inactive)"},
      {"molecule": "Clc1cc(Cl)c(Cl)cc1Cl", "viability change, negative = cytotoxic": "-4.47% (inactive)"},
      {"molecule": "Cc1ccc([N+](=O)[O-])c(C)c1", "viability change, negative = cytotoxic": "-1.77% (inactive)"},
      {"molecule": "COc1c2ccoc2cc2oc(=O)ccc12", "viability change, negative = cytotoxic": "-6.88% (inactive)"},
      {"molecule": "CC(C)=CCCC(C)CCO", "note": "(stereo not given)", "viability change, negative = cytotoxic": "-3.92% (inactive)"},
      {"molecule": "Nc1ccc(Cl)cc1Cl", "viability change, negative = cytotoxic": "2.66% (inactive)"},
      {"molecule": "O=NO", "Potency": "inactive"},
      {"molecule": "CCO", "viability change, negative = cytotoxic": "-1.08% (inactive)"},
      {"molecule": "CCCCC(CC)CN", "note": "(stereo not given)", "Potency": "inactive"},
      {"molecule": "C[C@H](CCC(=O)O)[C@H]1CC[C@H]2[C@@H]3CC[C@@H]4C[C@H](O)CC[C@]4(C)[C@H]3CC[C@]12C", "viability change, negative = cytotoxic": "-2.01% (inactive)"},
      {"molecule": "O=C(O)c1ccccc1C(c1ccc(O)cc1)c1ccc(O)cc1", "viability change, negative = cytotoxic": "-3.32% (inactive)"},
      {"molecule": "C=C(C)C1CC=C(C)C(O)C1", "note": "(stereo not given)", "viability change, negative = cytotoxic": "-3.48% (inactive)"},
      {"molecule": "Clc1cc(Cl)c(Cl)c(Cl)c1Cl", "viability change, negative = cytotoxic": "5.81% (inactive)"},
      {"molecule": "COc1ccc(/C=C/c2cc(OC)cc(=O)o2)cc1", "viability change, negative = cytotoxic": "-21.2% (inactive)"},
      {"molecule": "O=S(=O)(O)c1ccccc1", "viability change, negative = cytotoxic": "-3.91% (inactive)"},
      {"molecule": "C=CCc1ccc(OC)c(OC)c1", "viability change, negative = cytotoxic": "-1.01% (inactive)"},
      {"molecule": "COCC(=O)O", "viability change, negative = cytotoxic": "-4.88% (inactive)"},
      {"molecule": "O=C1CCc2ccccc2O1", "viability change, negative = cytotoxic": "1.59% (inactive)"},
      {"molecule": "O=C(O)CC(C(=O)O)C(CC(=O)O)C(=O)O", "note": "(stereo not given)", "viability change, negative = cytotoxic": "-2.79% (inactive)"},
      {"molecule": "NC1=NC(S)C2N=CN=C2N1", "note": "(stereo not given)", "Potency": "2 µM (active)"},
      {"molecule": "CCO[Si](CCCN)(OCC)OCC", "viability change, negative = cytotoxic": "-1.45% (inactive)"},
      {"molecule": "O=[N+]([O-])c1cccc(Cl)c1Cl", "viability change, negative = cytotoxic": "4.35% (inactive)"},
      {"molecule": "COc1cc(/C=C/c2ccccc2)oc(=O)c1", "viability change, negative = cytotoxic": "-18.3% (inactive)"},
      {"molecule": "Cc1c(N=C=O)cccc1N=C=O", "viability change, negative = cytotoxic": "-4.93% (inactive)"},
      {"molecule": "Nc1ccc(S(=O)(=O)O)cc1", "viability change, negative = cytotoxic": "5.83% (inactive)"},
      {"molecule": "C=CC(=C)CCC=C(C)C", "viability change, negative = cytotoxic": "-8.67% (inactive)"},
      {"molecule": "CCCCCCCCCCCCCC(=O)O", "viability change, negative = cytotoxic": "-10.2% (inactive)"},
      {"molecule": "CC1=C2[C@H](/C=C(\\C)C(=O)O)CC[C@@H](C)[C@H]2CC1", "viability change, negative = cytotoxic": "-10.1% (inactive)"},
      {"molecule": "CC1=CC(C)(C)Nc2ccccc21", "Potency": "inactive"}
    ]}
  ]
}
